Records with an inconclusive call do not appear. Entries that show only a call come without a potency. Values without a mark were called inactive. The source made the active and inactive calls. Calls come from the whole dose curve; as a rule, active = well fitted curve in the direction sought with a large enough effect; inconclusive = small, poorly fitted or top-dose-only effect, or another doubt; inactive = no such curve, though single readings can be large; an effect the other way counts as inactive or inconclusive.
Tests used:
[1] = P-glycoprotein substrates identified in KB-3-1 adenocarcinoma cell line, qHTS therapeutic library screen (AID 1346986); note: nearly all actives have a fitted effect of over 60% in size
Method in brief: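 Cells seeded 500/well in DMEM/10% FCS; compounds pinned in dose-response; 72 h incubation; CellTiter-Glo added, 5 min, luminescence. KB-8-5-11 run ±tariquidar to test reversal of P-gp resistance.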

[2] = P-glycoprotein substrates identified in KB-8-5-11 adenocarcinoma cell line, qHTS therapeutic library screen (AID 1346987); note: nearly all actives have a fitted effect of over 65% in size
Method in brief: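 Steps: plate 500 KB-8-5-11 cells/well in DMEM + 10% FCS (colchicine removed); pin compounds in dose-response; incubate 72 h, 37 degree C, 5% CO2; add CellTiter-Glo, 5 min; read luminescence.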

[3] = tested on: Zika virus NS2B-NS3 protease (linked construct); experiment: Primary screen NINDS Rhodamine qHTS for Zika virus inhibitors (AID 1347160); note: nearly all actives have a fitted effect of over 55% in size; note: potency is the fitted concentration of half-maximal effect
Method in brief: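 Purified linked NS2B-NS3 protease (NS2B hydrophilic domain joined to NS3 protease by flexible linker), 25 nM in 10 mM Tris-HCl pH 8.0, 0.01% Tween 20. Compounds titrated, 15 min preincubation at room temperature; 1.5 microM Rhodamine110 substrate, FITC fluorescence change over 15 min.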

| Compound | Potency [1] | Potency [2] | Potency [3] | outcome [1] | outcome [2] |
| --- | --- | --- | --- | --- | --- |
| Cc1ncc([N+](=O)[O-])n1C[C@H](O)CN1CCOCC1 | inactive | inactive | inactive |  |  |
| CC(C)(O)C1CC=C(C(=O)OC[C@H]2O[C@@H](Oc3cc(C(=O)O)cc(O)c3O)[C@H](O)[C@@H](O)[C@@H]2O)CC1 (stereo partly specified) | inactive | inactive | inactive |  |  |
| CC(=O)OC1CC2C(C)(C)C(=O)C=CC2(C)C2CC(=O)C3=C(CCC3C3=CC(O)OC3=O)C12C (stereo unspecified) | inactive | inactive | inactive |  |  |
| C=C(C)[C@@H]1CC[C@]2(CO)CC[C@]3(C)[C@H](CC[C@@H]4[C@@]5(C)CC[C@H](O)C(C)(C)[C@@H]5CC[C@]43C)[C@@H]12 | inactive | inactive | inactive |  |  |
| CC1(C)C=Cc2c(ccc3c2[N+]([O-])=C2C3(O)CC34NC(=O)C5(CCCN5C3=O)CC4C2(C)C)O1 (stereo unspecified) | inactive | inactive | inactive |  |  |
| CCOC(=O)C1=C(N)Oc2ccc(Cl)cc2C1C(C#N)C(=O)OCC (stereo unspecified) | inactive | inactive | inactive |  |  |
| CO[C@H]1c2cc(C(C)C)c(O)c(O)c2[C@@]23CCCC(C)(C)C2[C@@H]1OC3=O (stereo partly specified) | inactive | inactive | inactive |  |  |
| CC1=C2C(=O)C=C(CO)C2[C@H]2OC(=O)[C@H](C)[C@@H]2[C@@H](OC(=O)Cc2ccc(O)cc2)C1 (stereo partly specified) | inactive | inactive | inactive |  |  |
| CC1(C)C2CC[C@]3(C)C(C(=O)C=C4[C@H]5C[C@@](C)(C(=O)O)CC[C@]5(C)CC[C@]43C)[C@@]2(C)CC[C@@H]1O (stereo partly specified) | inactive | inactive | inactive |  |  |
| C=C1C(=O)OC[C@H]2C(C(=O)O)=CC3CC(C)(C)C[C@@]132 (stereo partly specified) | inactive | inactive | inactive |  |  |
| O=C(Cn1c2ccccc2c2nc3n(c(=O)c21)CCS3)N1CCCC1 | inactive | inactive | inactive |  |  |
| CC(CC(C)O[C@@H]1O[C@H](CO)[C@@H](O)[C@H](O)[C@H]1O)OC(=O)/C=C/c1ccc(O)cc1 (stereo partly specified) | inactive | inactive | 12.6 µM (active) |  |  |
| O=C(/C=C/N1C[C@@H]2C[C@@H]1CN2c1ccccn1)c1ccccc1O | inactive | inactive | inactive |  |  |
| CC(C)=CCC(O)[C@](C)(O)C1[C@H](O)C[C@@]2(C)C3CC=C4C(C[C@H](O)[C@@H](O[C@@H]5O[C@H](CO)[C@@H](O)[C@H](O)[C@H]5O)C4(C)C)[C@]3(C)C(=O)C[C@]12C (stereo partly specified) | inactive | inactive | inactive |  |  |
| C/C(=C\CCC1(C)C2CC3C(C2)C31C)C(=O)O (stereo unspecified) | inactive | inactive | inactive |  |  |
| CC1=C(CC/C(C)=C/C(=O)O)[C@@]2(C)CCCC(C)(C)C2CC1=O (stereo partly specified) | inactive | inactive | inactive |  |  |
| CC1CC(=O)[C@]2(O)C(C(=O)OCCc3ccc(O)cc3)=CO[C@@H](O[C@@H]3O[C@H](CO)[C@@H](O)[C@H](O)[C@H]3O)[C@H]12 (stereo partly specified) | inactive | inactive | inactive |  |  |
| CC1(C)CC[C@]2(C(=O)O[C@@H]3O[C@H](CO)[C@@H](O)[C@H](O)[C@H]3O)CC[C@]3(C)C(=CCC4[C@@]5(C)C[C@@H](O)[C@H](O)[C@@](C)(CO)C5[C@H](O)C[C@]43C)C2[C@@H]1O (stereo partly specified) | inactive | inactive | inactive |  |  |
| CC[C@@H](Nc1c(Nc2cccc(C(=O)N(C)C)c2O)c(=O)c1=O)c1ccc(C)o1 | inactive | inactive | inactive |  |  |
| NC1(c2ccc(NC(=O)c3ccnc(-c4cc(C(=O)O)ccn4)c3)cc2)CC1 | inactive | inactive | inactive |  |  |
| C[C@@H]1C[C@H]2OC(=O)[C@@]3(C)CCC[C@](C)(C23)[C@@]1(O)CCC1=CC(=O)OC1O (stereo partly specified) | inactive | inactive | inactive |  |  |
| C=C(C)[C@@H]1CC[C@]2(C)CC[C@]3(C)C(CCC4[C@@]5(C)CC[C@H](O)C(C)(C)C5CC[C@]43C)C12 (stereo partly specified) | inactive | inactive | inactive |  |  |
| C/C=C(/C)C(=O)O[C@@H]1C[C@@H](OC(=O)/C(C)=C\C)[C@@]2(C)C3C(=O)C=C(C)C2C3C1(C)C | inactive | inactive | inactive |  |  |
| O=C(O)CC(CCc1ccccc1)OC1OC(CO)C(O)C(O)C1O (stereo unspecified) | inactive | inactive | inactive |  |  |
| COc1cccc(OC)c1-c1nc(C(=O)N[C@@H](CC(C)C)C(=O)O)cn1-c1ccnc2cc(Cl)ccc12 | inactive | inactive | inactive |  |  |
| C=C1CC[C@H]2[C@@](C)(CCC(O)[C@@]2(C)CO)[C@@H]1/C=C/C(=C\C(=O)O)C(=O)O (stereo partly specified) | inactive | inactive | inactive |  |  |
| CC1OC(OC2C(OC3C(O[C@H]4CC[C@@]5(C)C(CC[C@]6(C)C5C(=O)CC5=C7CC(C)(C)CC(O)[C@]7(C)CC[C@]56C)C4(C)C)OC(C(=O)O)C(O)C3O)OCC(O)C2O)C(O)C(O)C1O (stereo partly specified) |  |  | inactive | inactive [at 9.29 µM] | inactive [at 9.29 µM] |

— PubChem BioAssay (NCATS)
